In ChEMBL document CHEMBL2218924, “A broad activity screen in support of a chemogenomic map for kinase signalling research and drug discovery” (Biochem J, 2013):

Columns and labels:
[1] = target: T1, Serine/threonine-protein kinase 17A (Homo sapiens) (UniProt Q9UEE5); conditions: at 10 µM
T1 sequence (whole entry): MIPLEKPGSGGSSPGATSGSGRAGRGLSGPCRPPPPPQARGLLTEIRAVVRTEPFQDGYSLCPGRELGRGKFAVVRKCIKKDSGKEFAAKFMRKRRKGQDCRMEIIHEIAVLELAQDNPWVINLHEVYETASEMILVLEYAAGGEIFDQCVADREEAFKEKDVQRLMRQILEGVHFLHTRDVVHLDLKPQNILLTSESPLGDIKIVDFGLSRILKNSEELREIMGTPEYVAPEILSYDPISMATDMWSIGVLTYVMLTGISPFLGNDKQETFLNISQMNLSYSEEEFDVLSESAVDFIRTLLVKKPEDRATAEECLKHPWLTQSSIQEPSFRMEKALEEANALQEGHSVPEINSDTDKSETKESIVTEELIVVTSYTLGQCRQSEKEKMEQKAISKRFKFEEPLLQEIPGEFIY

[2] = target: T2, Dual specificity tyrosine-phosphorylation-regulated kinase 2 (Homo sapiens) (UniProt Q92630); conditions: at 1 µM
T2 sequence (whole entry): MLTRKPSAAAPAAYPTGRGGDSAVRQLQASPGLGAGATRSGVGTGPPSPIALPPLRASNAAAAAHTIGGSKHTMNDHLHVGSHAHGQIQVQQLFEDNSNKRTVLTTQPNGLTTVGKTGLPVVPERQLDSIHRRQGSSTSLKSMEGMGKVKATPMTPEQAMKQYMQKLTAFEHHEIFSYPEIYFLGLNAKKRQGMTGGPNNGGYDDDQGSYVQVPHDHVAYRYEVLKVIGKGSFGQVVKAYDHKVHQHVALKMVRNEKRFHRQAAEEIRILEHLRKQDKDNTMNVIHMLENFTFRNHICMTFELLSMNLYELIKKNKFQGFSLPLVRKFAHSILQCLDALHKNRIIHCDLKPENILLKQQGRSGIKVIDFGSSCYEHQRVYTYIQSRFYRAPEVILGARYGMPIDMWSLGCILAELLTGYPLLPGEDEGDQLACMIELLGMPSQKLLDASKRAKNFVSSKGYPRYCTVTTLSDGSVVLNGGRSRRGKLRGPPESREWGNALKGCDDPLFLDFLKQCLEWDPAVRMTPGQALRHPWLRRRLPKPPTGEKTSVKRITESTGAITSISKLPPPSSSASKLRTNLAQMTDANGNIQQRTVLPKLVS

[3] = target: T2, Dual specificity tyrosine-phosphorylation-regulated kinase 2 (Homo sapiens); conditions: at 10 µM
[4] = target: Epidermal growth factor receptor (Homo sapiens) (UniProt P00533); conditions: at 1 µM
[5] = target: Epidermal growth factor receptor (Homo sapiens) (UniProt P00533); conditions: at 10 µM
[6] = target: T3, Ephrin type-A receptor 1 (Homo sapiens) (UniProt P21709); conditions: at 1 µM
T3 sequence (whole entry): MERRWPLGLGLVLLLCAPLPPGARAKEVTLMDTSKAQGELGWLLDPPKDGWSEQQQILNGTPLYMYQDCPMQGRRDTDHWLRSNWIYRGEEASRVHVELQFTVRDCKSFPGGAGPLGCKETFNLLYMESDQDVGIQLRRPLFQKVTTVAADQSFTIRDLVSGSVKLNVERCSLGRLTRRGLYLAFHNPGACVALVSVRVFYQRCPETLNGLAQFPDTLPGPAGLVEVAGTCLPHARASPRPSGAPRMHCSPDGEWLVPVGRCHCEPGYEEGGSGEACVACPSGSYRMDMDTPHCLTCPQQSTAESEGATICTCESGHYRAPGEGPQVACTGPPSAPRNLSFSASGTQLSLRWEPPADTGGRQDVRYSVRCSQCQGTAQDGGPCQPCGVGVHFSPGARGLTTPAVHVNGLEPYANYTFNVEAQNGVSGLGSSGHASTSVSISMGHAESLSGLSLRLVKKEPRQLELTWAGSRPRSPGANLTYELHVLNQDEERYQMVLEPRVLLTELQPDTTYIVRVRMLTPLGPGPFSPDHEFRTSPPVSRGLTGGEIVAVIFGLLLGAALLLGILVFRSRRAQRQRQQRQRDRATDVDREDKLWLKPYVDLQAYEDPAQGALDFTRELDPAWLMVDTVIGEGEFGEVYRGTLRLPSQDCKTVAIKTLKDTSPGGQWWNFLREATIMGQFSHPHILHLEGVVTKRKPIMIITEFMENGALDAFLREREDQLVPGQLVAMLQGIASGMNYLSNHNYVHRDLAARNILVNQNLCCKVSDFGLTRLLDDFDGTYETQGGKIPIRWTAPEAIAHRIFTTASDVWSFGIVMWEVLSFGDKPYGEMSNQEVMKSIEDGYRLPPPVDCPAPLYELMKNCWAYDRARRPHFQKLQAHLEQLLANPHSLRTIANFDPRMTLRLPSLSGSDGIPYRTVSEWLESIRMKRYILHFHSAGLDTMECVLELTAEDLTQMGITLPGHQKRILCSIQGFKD

[7] = target: T3, Ephrin type-A receptor 1 (Homo sapiens); conditions: at 10 µM
[8] = target: Ephrin type-A receptor 2 (Homo sapiens) (UniProt P29317); conditions: at 1 µM
Sequence of Ephrin type-A receptor 2 (Homo sapiens) (P29317 whole entry): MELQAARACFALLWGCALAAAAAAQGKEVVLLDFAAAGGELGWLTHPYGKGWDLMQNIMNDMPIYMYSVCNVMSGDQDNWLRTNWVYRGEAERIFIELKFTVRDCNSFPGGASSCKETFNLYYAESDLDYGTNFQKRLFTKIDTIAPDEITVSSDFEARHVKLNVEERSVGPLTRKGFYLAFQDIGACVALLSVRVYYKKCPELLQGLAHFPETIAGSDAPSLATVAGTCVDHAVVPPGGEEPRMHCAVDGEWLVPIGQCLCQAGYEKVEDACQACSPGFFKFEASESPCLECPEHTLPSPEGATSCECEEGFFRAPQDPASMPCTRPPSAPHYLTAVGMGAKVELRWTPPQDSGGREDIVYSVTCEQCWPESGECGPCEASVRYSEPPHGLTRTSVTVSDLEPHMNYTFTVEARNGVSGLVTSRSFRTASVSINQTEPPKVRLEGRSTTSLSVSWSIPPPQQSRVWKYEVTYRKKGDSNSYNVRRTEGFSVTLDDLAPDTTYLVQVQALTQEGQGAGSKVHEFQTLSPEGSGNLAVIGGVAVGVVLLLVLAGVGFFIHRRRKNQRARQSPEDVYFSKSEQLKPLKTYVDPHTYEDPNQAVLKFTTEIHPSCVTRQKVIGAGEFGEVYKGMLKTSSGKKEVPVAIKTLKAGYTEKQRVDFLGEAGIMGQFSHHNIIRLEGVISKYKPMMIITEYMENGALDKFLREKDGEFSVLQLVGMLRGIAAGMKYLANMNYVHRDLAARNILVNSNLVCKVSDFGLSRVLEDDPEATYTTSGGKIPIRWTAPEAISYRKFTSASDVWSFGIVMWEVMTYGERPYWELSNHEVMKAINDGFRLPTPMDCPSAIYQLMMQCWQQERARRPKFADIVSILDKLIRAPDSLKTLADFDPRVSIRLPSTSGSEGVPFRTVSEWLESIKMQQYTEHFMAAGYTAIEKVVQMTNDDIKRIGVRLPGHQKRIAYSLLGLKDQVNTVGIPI

[9] = target: Ephrin type-A receptor 2 (Homo sapiens) (UniProt P29317); conditions: at 10 µM
[10] = target: T4, Ephrin type-A receptor 3 (Homo sapiens) (UniProt P29320); conditions: at 1 µM
T4 sequence (whole entry): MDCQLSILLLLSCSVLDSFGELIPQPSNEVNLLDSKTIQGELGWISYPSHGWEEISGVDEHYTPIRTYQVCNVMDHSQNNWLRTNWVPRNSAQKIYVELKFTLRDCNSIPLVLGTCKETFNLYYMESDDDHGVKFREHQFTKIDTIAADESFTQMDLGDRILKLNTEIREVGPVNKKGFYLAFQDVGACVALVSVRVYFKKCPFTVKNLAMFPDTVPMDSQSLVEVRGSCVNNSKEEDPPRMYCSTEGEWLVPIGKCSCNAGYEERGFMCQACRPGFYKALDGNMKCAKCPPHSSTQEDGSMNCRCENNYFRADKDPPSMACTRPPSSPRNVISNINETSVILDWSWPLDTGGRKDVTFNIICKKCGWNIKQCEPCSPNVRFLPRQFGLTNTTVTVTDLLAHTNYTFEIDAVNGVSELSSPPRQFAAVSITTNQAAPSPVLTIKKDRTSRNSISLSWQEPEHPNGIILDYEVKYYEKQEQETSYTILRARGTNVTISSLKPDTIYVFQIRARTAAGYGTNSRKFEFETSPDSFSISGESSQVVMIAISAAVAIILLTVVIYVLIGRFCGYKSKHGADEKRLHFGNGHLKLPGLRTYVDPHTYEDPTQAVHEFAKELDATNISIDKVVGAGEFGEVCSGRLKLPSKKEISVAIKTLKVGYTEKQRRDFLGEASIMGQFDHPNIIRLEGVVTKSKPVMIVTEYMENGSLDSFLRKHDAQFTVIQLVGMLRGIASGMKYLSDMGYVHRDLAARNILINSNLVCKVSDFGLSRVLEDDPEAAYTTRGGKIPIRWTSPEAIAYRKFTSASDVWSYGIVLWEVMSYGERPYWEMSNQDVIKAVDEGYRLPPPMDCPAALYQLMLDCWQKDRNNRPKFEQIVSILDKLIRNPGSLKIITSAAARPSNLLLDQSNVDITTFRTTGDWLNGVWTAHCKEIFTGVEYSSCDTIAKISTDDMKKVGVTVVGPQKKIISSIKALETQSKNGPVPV

[11] = target: T4, Ephrin type-A receptor 3 (Homo sapiens); conditions: at 10 µM
[12] = target: Ephrin type-A receptor 4 (Homo sapiens) (UniProt P54764); conditions: at 1 µM
Sequence of Ephrin type-A receptor 4 (Homo sapiens) (P54764 whole entry): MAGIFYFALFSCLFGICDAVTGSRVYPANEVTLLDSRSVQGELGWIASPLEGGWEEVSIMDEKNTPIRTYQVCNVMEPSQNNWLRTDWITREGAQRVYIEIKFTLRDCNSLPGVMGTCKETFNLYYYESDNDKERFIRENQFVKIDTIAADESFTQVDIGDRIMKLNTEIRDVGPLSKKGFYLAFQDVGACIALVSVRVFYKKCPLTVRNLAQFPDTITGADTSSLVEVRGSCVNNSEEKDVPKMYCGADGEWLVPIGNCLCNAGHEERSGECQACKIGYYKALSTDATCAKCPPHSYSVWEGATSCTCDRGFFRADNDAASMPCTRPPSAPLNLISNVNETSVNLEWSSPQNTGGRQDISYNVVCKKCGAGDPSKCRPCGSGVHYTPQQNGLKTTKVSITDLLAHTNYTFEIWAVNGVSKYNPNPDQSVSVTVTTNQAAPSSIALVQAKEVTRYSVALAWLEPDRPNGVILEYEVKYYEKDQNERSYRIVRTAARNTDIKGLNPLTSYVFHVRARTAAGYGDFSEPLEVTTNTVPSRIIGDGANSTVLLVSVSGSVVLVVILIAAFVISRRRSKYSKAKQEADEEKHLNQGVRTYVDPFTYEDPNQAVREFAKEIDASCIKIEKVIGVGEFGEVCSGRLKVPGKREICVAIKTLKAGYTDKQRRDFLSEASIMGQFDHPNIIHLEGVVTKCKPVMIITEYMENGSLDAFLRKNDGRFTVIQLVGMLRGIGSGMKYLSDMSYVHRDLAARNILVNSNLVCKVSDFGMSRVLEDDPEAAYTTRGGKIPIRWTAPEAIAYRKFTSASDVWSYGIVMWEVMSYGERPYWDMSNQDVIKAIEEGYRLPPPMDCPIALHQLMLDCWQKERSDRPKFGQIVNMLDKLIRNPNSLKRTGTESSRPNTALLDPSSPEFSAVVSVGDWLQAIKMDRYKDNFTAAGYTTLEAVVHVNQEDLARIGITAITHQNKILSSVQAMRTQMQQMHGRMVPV

[13] = target: Ephrin type-A receptor 4 (Homo sapiens) (UniProt P54764); conditions: at 10 µM
[14] = target: Ephrin type-A receptor 5 (Homo sapiens) (UniProt P54756); conditions: at 1 µM
Sequence of Ephrin type-A receptor 5 (Homo sapiens) (P54756 whole entry): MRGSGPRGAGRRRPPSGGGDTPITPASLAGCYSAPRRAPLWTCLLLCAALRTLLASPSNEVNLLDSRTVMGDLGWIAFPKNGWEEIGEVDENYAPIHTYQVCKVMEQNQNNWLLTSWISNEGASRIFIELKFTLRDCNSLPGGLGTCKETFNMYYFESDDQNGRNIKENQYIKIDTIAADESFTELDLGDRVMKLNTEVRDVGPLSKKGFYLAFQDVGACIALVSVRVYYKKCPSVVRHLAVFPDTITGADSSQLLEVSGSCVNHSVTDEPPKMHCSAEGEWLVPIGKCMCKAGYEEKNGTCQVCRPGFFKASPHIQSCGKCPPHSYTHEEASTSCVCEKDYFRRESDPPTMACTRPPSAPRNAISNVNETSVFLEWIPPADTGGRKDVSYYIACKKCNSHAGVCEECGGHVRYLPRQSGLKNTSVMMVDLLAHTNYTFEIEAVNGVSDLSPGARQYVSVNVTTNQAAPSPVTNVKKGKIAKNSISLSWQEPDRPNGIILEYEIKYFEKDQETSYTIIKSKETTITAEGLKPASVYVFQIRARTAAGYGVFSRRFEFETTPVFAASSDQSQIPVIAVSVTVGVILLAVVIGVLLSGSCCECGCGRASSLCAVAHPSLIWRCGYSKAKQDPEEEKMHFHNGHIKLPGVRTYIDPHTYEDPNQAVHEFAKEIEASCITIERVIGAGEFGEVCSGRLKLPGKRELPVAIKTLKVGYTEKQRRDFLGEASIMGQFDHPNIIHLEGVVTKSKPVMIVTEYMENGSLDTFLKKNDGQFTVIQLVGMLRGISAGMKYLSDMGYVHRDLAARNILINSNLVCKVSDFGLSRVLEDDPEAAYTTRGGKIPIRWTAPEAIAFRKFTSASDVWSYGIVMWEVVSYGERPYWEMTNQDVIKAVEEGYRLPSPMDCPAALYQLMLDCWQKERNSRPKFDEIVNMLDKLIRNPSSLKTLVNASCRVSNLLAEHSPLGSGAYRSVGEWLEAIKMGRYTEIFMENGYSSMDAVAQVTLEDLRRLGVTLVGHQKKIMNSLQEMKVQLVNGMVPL

[15] = target: Ephrin type-A receptor 5 (Homo sapiens) (UniProt P54756); conditions: at 10 µM
[16] = target: Ephrin type-A receptor 7 (Homo sapiens) (UniProt Q15375); conditions: at 1 µM
Sequence of Ephrin type-A receptor 7 (Homo sapiens) (Q15375 28-998 limits assumed): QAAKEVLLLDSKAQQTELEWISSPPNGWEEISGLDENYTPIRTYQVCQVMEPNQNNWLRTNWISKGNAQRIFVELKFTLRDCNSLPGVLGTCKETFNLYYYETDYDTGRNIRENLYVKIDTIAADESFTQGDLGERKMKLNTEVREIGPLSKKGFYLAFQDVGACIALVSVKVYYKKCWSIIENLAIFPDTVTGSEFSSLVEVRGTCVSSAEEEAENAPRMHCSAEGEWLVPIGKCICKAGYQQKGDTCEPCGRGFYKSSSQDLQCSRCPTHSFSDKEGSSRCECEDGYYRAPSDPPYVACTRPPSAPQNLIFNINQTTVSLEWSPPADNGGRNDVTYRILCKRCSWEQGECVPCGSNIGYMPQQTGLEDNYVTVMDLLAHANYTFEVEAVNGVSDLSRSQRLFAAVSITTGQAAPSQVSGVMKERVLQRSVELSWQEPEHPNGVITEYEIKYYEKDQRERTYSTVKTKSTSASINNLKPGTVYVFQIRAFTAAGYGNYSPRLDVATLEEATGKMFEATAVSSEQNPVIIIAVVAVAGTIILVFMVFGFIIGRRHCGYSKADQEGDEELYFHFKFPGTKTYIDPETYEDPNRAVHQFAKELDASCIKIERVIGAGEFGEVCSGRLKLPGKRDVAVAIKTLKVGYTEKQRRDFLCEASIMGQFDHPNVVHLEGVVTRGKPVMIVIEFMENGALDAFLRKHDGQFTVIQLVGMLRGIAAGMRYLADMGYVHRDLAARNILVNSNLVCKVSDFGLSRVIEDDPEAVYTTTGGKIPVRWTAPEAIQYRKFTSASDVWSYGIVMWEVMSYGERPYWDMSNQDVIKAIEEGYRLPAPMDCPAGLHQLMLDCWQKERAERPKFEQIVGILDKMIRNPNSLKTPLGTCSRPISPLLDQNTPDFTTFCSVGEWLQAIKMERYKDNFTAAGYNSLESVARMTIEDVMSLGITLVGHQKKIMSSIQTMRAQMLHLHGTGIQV

[17] = target: Ephrin type-A receptor 7 (Homo sapiens) (UniProt Q15375); conditions: at 10 µM
[18] = target: T5, Ephrin type-A receptor 8 (Homo sapiens) (UniProt P29322); conditions: at 1 µM
T5 sequence (whole entry): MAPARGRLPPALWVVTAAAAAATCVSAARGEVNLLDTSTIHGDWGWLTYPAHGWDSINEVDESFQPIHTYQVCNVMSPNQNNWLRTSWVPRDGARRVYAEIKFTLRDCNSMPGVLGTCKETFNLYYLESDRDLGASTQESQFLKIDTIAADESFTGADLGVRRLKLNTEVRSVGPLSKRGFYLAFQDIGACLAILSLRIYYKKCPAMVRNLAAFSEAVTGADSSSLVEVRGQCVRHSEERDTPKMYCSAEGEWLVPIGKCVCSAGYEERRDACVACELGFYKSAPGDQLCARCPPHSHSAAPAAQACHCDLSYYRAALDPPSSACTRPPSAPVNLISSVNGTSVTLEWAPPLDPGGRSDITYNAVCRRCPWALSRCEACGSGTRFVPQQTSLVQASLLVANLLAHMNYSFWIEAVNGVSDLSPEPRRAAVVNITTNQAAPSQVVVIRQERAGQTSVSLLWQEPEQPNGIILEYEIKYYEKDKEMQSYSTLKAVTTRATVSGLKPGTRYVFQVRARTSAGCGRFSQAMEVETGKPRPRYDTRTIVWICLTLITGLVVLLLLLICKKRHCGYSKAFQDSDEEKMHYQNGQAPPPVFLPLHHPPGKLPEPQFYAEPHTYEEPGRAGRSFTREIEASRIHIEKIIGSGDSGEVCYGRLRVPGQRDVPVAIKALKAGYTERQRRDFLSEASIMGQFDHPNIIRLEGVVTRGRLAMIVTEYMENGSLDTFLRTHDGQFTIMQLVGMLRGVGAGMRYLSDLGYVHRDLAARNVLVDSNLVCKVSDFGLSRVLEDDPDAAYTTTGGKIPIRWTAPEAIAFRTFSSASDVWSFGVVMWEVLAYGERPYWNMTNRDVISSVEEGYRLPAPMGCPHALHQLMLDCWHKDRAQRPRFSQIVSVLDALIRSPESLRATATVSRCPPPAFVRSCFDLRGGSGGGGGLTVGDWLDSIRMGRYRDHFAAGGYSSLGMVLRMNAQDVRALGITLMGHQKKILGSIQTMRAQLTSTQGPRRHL

[19] = target: T5, Ephrin type-A receptor 8 (Homo sapiens); conditions: at 10 µM
[20] = target: T6, Ephrin type-B receptor 1 (Homo sapiens) (UniProt P54762); conditions: at 1 µM
T6 sequence (whole entry): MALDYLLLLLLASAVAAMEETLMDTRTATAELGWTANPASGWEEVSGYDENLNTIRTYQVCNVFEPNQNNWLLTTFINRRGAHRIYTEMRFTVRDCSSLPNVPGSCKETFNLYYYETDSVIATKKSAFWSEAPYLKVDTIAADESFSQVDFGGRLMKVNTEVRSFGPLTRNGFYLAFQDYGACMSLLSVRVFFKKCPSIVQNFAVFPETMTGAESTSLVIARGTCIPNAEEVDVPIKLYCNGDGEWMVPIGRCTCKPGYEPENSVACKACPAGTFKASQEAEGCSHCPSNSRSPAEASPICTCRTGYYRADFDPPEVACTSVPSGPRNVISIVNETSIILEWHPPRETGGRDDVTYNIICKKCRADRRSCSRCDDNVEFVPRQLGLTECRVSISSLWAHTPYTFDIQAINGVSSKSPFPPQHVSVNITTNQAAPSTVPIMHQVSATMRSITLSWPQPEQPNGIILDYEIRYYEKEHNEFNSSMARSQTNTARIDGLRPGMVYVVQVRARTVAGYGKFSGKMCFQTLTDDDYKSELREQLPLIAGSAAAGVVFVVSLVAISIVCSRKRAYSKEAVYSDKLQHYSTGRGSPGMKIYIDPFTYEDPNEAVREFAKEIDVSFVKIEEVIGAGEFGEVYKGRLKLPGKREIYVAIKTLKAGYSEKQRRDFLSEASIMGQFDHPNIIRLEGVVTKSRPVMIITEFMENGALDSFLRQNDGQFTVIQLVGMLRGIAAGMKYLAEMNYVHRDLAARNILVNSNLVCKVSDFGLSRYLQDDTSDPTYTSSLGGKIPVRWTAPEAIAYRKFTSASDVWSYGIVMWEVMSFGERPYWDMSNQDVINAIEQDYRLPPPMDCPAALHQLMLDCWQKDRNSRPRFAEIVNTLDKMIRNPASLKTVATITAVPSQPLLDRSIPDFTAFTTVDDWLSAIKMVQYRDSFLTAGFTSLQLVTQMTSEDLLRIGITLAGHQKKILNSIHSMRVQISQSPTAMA

SMILES | residual activity [1] [%] | residual activity [2] [%] | residual activity [3] [%] | residual activity [4] [%] | residual activity [5] [%] | residual activity [6] [%] | residual activity [7] [%] | residual activity [8] [%] | residual activity [9] [%] | residual activity [10] [%] | residual activity [11] [%] | residual activity [12] [%] | residual activity [13] [%] | residual activity [14] [%] | residual activity [15] [%] | residual activity [16] [%] | residual activity [17] [%] | residual activity [18] [%] | residual activity [19] [%] | residual activity [20] [%]
O=C(Nc1cccc(Nc2nccc(Nc3cccc(C(F)(F)F)c3)n2)c1)C1CC1 | 10 | 95 | 96 | 61 | 19 | 22 | 22 | 79 | 19 | 95 | 47 | 102 | 92 | 99 | 80 | 81 | 43 | 97 | 67 | 62
O=c1cc(-c2cccc3c2Sc2ccccc2S3)oc(N2CCOCC2)c1 | 93 | 101 | 95 | – | – | 105 | 94 | 100 | 82 | 100 | 94 | 106 | 104 | 113 | 88 | 97 | 98 | 108 | 111 | 97
